Records with an inconclusive call do not appear. Calls of active or inactive are those of the source. Unless noted, the limit is not given here; nearly all actives have AC50 up to about 26 µM.

From PubChem BioAssay come the findings set out here.

A short description of assay [1]: growth inhibition of DIPG glioma cells, dose response, cell-based, SU-DIPG-XVII, MIPE5.0, CellTiter-Glo, qHTS (AID 1347060).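 As to AC50: cells exposed to compound for 48 hours before viability readout.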 To be noted: SU-DIPG-XVII viability, CellTiter-Glo ATP luminescence. On the technique in general: In ATP-based viability assays light output follows the ATP content of the culture.
Assay [2] in a line: growth inhibition of DIPG glioma cells, dose response, cell-based, SU-DIPG-XIII, MIPE4.0, CellTiter-Glo, qHTS (AID 1347061; cut-off not given, nearly all actives have AC50 up to about 37 µM;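 also: cells exposed to compound for 48 hours before readout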). As to conditions: SU-DIPG-XIII viability, CellTiter-Glo ATP luminescence.
Assay [3] is described as follows: growth inhibition of DIPG glioma cells, dose response, cell-based, JHH-DIPG-1, MIPE4.0, CellTiter-Glo, qHTS (AID 1347062; cut-off not given, nearly all actives have AC50 up to about 27 µM;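 as to AC50: cells exposed to compound for two days before readout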). To be noted: JHH-DIPG-1 viability, CellTiter-Glo ATP luminescence.
Assay [4] in a line: growth inhibition of DIPG glioma cells, dose response, cell-based, SU-DIPG-IV, MIPE4.0, CellTiter-Glo, qHTS (AID 1347063; cut-off not given, nearly all actives have AC50 up to about 30 µM;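 also: compound exposure lasted 48 hours before the viability readout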). To be noted: SU-DIPG-IV viability, CellTiter-Glo ATP luminescence.
Assay [5] in a line: viability loss in pontine glioma line – cell-based, SU-DIPG-XXV, MIPE5.0, CellTiter-Glo, qHTS, dose response (AID 1347065).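 Also: cells exposed to compound for 48 hours before ATP readout.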 To be noted: CellTiter-Glo ATP luminescence.
Assay [6] is described as follows: SU-DIPG-VI glioma cell viability, MIPE4.0 library, CellTiter-Glo luminescence, qHTS (AID 1347066; cut-off not given, nearly all actives have AC50 up to about 30 µM;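 also: cells exposed to compound for 48 hours before readout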). To be noted: CellTiter-Glo ATP luminescence.
Assay [7] can be described thus: JHH-DIPG-1 glioma cell viability, MIPE5.0 library, CellTiter-Glo luminescence, qHTS (AID 1347067).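 Also: cells exposed to compound for 48 hours before readout.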 As to conditions: JHH-DIPG-1 glioma viability, CellTiter-Glo ATP luminescence.
A short description of assay [8]: SU-DIPG-XXV glioma cell viability, MIPE5.0 library, qHTS (AID 1347068; cut-off not given, nearly all actives have IC50 up to about 30 µM).
Assay [9] can be described thus: sensitizers of A549 cells to miR-34 induction, primary screen, imaging, A549 dox-inducible miR-34, nuclei and caspase counts (AID 1347080;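 active = compounds whose cell count with miR-34 switched on is under 0.7 times the count with it off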). To be noted: A549 miR-34 inducible, Hoechst nuclei count, 48 h.
A short description of assay [10]: survival rescue of mitochondrial mutant cells in low glucose, primary screen, MELAS cybrids, Rieske KO mouse fibroblasts, CellTiter-Glo (AID 1508586;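 active = mean z-score across replicates of 1.96 or higher in either the MELAS or the Rieske mutant cell line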;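 also: z relative to plate mean and SD of compound and empty wells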).
Where [11] appears, read: stronger effect = lower value, cell number ratio, induced over uninduced.
Where [12] appears, read: measured here: relative caspase fold change +Dox/-Dox.
[13] abbreviates: measured here: total cells with miR-34 induction, stronger effect = lower value.
[14] abbreviates: measured here: total cells without miR-34 induction.
The mark [15] stands for this setting: MELAS cybrid survival, CellTiter-Glo 48 h, stronger effect = higher value.
The mark [16] stands for this setting: Rieske KO mouse fibroblast survival, CellTiter-Glo 72 h.

Take `C[C@@H]1CC[C@@]2(OC1)OC1CC3C4CC=C5CC(O)CCC5(C)C4CCC3(C)C1[C@@H]2C` (some centres not stated): the result in assay [1], in assay [2], in [3], in [4], in [5] and in assay [6] was inactive. Besides, the outcome in [7] and in assay [8] was inactive.

On to `CN[C@@H](C)[C@H]1[C@H](O)C[C@@]2(C)[C@@H]3CC[C@H]4C(C)(C)[C@@H](NC)CC[C@@]45C[C@@]35CC[C@]12C`, for which the call in assay [1], in assay [2], in assay [3], in assay [4], in assay [5] and in assay [6] was inactive. Besides, the outcome in assay [7] and in [8] was inactive.

Regarding `Cn1c2cc(S(C)=O)sc2c2cnn(Cc3cccc(N)c3)c(=O)c21` (configuration not stated), the call in [1], in [2], in assay [3], in [4], in [5] and in assay [6] was inactive. For the same compound, the call in assay [7] and in [8] was inactive.

A word on the AC50: it is the midpoint of the concentration-response curve, whichever way the signal moves. Turning to `Cc1cc(Nc2ncnc3ccc(-c4ccc(CNCCS(C)(=O)=O)o4)cc23)ccc1Oc1ccn2ncnc2c1`, the AC50 is 23.5 µM (active) in [1]; 23.5 µM (active) in assay [2]; 18.7 µM (active) in assay [3]; 14.8 µM (active) in [4]; 16.6 µM (active) in [5]; 16.6 µM (active) in [6]. In assay [7], the concentration at half-maximal activity (AC50) is 20.9 µM (active). In addition, the outcome in assay [8] was inactive. Besides, the fold change is 0.962 (inactive) in [9] (setting [11]) and 1.06 in [9] (setting [12]). Further, the results for the cell count in assay [9] (setting [13]) and in assay [9] (setting [14]) were 7890 and 8200, respectively. Further, the z-score was 1.86 (inactive) in [10] (setting [15]) and -0.462 in [10] (setting [16]).

In the case of `CC(C)n1cnc2c(NCCc3ccc(O)cc3)nc(-c3csc4ccccc34)nc21`, the AC50 is 18.6 µM (active) in assay [1]; 7.43 µM (active) in assay [2]; 18.7 µM (active) in [3]; 10.5 µM (active) in assay [4]; 18.6 µM (active) in [5]; 20.9 µM (active) in assay [6]. In addition, the AC50 in assay [7] was 13.2 µM (active). In addition, the call in assay [8] was inactive. Moreover, the values for the fold change in assay [9] (setting [11]) and in assay [9] (setting [12]) were 0.908 (inactive) and 0.471, respectively. For the same compound, the cell count in [9] (setting [13]) was 6480; in assay [9] (setting [14]) it was 7140. Moreover, the z-score is -0.0908 (inactive) in assay [10] (setting [15]) and 0.499 in assay [10] (setting [16]).

Take `COC1CCC(N(C(=O)C2CCC(C)CC2)c2cc(C3=CCCCC3)sc2C(=O)O)CC1` (configuration not stated): the compound was called inactive in assay [1], in assay [2], in assay [3], in assay [4], in assay [5] and in assay [7]. In assay [8], the call was inactive.

Take `CCN1CCN(CC(=O)Nc2ccc(-c3cccc4c(=O)cc(N5CCOCC5)oc34)c3sc4ccccc4c23)CC1`: the AC50 was 9.1 µM (active) in [1]; 18.7 µM (active) in assay [2]; 16.6 µM (active) in [3]; 11.8 µM (active) in assay [4]; 6.45 µM (active) in assay [5]; 5.9 µM (active) in [6]. For the same compound, in assay [7], the AC50 was 12.9 µM (active).

Turning to `NC[C@H]1O[C@H](O[C@@H]2[C@H](O)[C@@H](O[C@H]3O[C@H](CO)[C@@H](O)[C@H](N)[C@H]3O)[C@H](N)C[C@@H]2N)[C@H](O)[C@@H](O)[C@@H]1O`, the compound was called inactive in [1], in [2], in [3], in assay [4], in assay [5] and in assay [6]. The outcome in assay [7] and in assay [8] was inactive.

With `O=C(CN1C(=O)C2(CCCC2)NC[C@H]1c1cc(F)cc(F)c1)Nc1ccc2c(c1)C[C@@]1(C2)C(=O)Nc2ncccc21`, the call in [1], in assay [2], in [3], in assay [4], in assay [5] and in assay [6] was inactive. Moreover, the compound was classed as inactive in [7] and in assay [8].
